gsp agonist: agonists of gsp mutant (McCune-Albright syndrome); gsp mutant cells, cAMP HTRF, 30 min; Potency, µM (series often up to 76.9 µM), inactives show at the highest dose activation (cAMP increase), usual class: activators; 340,000 compounds, 0.13% hits; active = well fitted activation curve with a large enough effect; inconclusive = small, poorly fitted or top-dose-only effect, or another doubt; inactive = no such curve, though single readings can be large or run the other way; cell line not stated here;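 also: phosphodiesterase inhibitor Ro 20-1724 added with compounds to block cAMP breakdown; nearly all actives have a fitted effect of over 60% in size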
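Cells stably selected in G418 were plated at 2000/well, grown 16-24 hr, then given compounds in DMSO with the PDE inhibitor […] (300 uM solution added) for 30 min at 37C; cAMP was read by HTRF.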
Mito fusion act: mitochondrial division inhibition or fusion activation; Potency, µM (series often up to 46.1 µM), without a hit: at the top dose growth rescue (activation), usual class: activators; AID 485298; S. cerevisiae fusion-defective mutant growth rescue, CellTiterGlo 48 h; 320,000 compounds, 0.23% hits; also: % of control where 0% means no effect; nearly all actives have a fitted effect of over 45% in size
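S. cerevisiae fusion-defective temperature-sensitive mutants (e.g. fzo1-1, mgm1-5) grown 48 h at 37C in YPEG (ethanol/glycerol non-fermentable) medium with 23 nl compound per well; growth rescue read as CellTiterGlo luminescence.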
12-LOX inh: inhibitors of human 12S-lipoxygenase ALOX12; Potency, µM (series often up to 108 µM), for the others: top-dose activity change, negative = inhibition, hits mostly inhibitors; purified 12hLO, xylenol orange hydroperoxide absorbance; 580,000 compounds, 1.1% hits; AID 1671190; P18054; also: % is scaled to controls: 0 for no effect and ±100 for the full control effect
Target sequence (P18054 whole entry, looked up): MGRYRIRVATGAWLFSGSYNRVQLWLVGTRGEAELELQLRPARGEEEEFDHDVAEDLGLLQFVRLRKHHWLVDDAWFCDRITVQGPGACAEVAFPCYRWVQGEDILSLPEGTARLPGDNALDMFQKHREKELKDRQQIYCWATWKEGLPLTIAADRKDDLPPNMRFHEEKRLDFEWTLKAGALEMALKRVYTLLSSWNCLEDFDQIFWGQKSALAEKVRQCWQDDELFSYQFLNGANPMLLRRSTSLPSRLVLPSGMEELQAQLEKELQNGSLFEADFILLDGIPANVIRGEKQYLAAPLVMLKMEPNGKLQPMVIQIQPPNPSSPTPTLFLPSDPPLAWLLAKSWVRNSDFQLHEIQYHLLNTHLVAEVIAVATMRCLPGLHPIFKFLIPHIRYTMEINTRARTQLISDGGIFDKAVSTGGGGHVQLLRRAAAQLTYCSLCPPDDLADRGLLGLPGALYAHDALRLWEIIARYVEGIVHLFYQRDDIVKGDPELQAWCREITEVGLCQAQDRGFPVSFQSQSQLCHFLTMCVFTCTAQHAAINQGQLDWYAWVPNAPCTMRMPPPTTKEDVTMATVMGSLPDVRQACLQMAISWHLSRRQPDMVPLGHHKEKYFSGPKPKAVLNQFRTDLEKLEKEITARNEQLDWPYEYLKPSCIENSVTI
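Purified human 12hLO (150 nM final) in 25 mM Hepes, 0.01% Triton X-100, pH 7.0 was preincubated 15 min at room temperature with compound. Then 40 uM arachidonic acid was added, 30 min. Hydroperoxide was read by Fe-XO absorbance ratio 573/405 nm.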
FUS suppressor: suppressors of FUS proteinopathy in yeast. S. cerevisiae FUS-expressing, growth rescue, OD600, 24 h. Potency, µM (highest dose often 76.6 µM), usual class: activators. 390,000 compounds, 0.24% hits;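 also: plate controls were DMSO vehicle for no effect and reference control for full effect; nearly all actives have a fitted effect of over 55% in size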
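Galactose (2%) drives FUS expression in yeast precultured in raffinose; seeding density OD 0.005. Test compounds incubated 24hr at 30C and 99% humidity before absorbance at 600 nm was measured.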
gsp antagonist: antagonizes gsp, the McCune-Albright syndrome mutation; gsp-mutant cells, cAMP HTRF, 30 min; Potency, µM (top dose mostly 76.9 µM), for the others: at the top dose activity change, negative = inhibition, hits mostly inhibitors; 340,000 compounds, 0.4% hits; AID 624288; calls by dose curve; cell line not stated here;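 also: intracellular cAMP measured with PDE inhibitor Ro 20-1724 present during compound exposure; % is scaled to controls: 0 for no effect and ±100 for the full control effect; nearly all actives have a fitted effect of over 65% in size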
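Cells in G418 medium, seeded 16-24 h, 37C; buffer exchange to DPBS + 1 mM CaCl2, 0.5 mM MgCl2, 0.05% BSA; cpds in DMSO + […] (300 uM stock), 30 min 37C; HTRF cAMP detection.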
* hit, by the source's call; ! = repeats disagree; [ ] = remark or other dose. The list is not random: actives were taken first. Their share in the collection is about 1.6%. Unless noted, calls follow the shape of the dose curve; as a rule, active = well fitted curve in the direction sought with a large enough effect; inconclusive = small, poorly fitted or top-dose-only effect, or another doubt; inactive = no such curve, though single readings can be large; an effect the other way counts as inactive or inconclusive. Potency is read from the fitted curve at half-maximal effect.

What do the screens show for `O=C(COC(=O)CSc1cccc2cccc(Cl)c12)Nc1ncc(C(F)(F)F)cc1Cl`?
gsp agonist: inconclusive; Mito fusion act: -2%; 12-LOX inh: 28µM*; gsp antagonist: 2%

What do the screens show for `COC(=O)c1ccc(CC(=O)c2nc3ccccc3s2)cc1`?
gsp agonist: 5%[15.4 µM]; Mito fusion act: -3%; 12-LOX inh: -24%; FUS suppressor: inactive; gsp antagonist: 2%

What do the screens show for `O=C(CCCN1C(=O)C(c2ccccc2)Oc2cccnc21)NCCc1ccccc1` (stereo not given)?
12-LOX inh: 9%

Results for Cc1cc(SCC(=O)N/N=C/c2ccc(O)c(O)c2)nc2ccccc12 ?
gsp agonist: -28%; Mito fusion act: -2%; 12-LOX inh: -12%; FUS suppressor: inactive; gsp antagonist: -24%

What do the screens show for `Cc1ccc(OC2(C(=O)NC(C)c3cn4ncsc4n3)CCNCC2)cc1` (stereo not given)?
12-LOX inh: 14µM*

Results for Cc1ccc(CNC(=O)c2ccc(N3CCC4(CC3)CC(c3cccc(Br)c3)=NO4)c(N)c2)cc1 ?
gsp agonist: -1%; Mito fusion act: 7%; 12-LOX inh: inconclusive; FUS suppressor: 18µM*; gsp antagonist: 8%

How did CC1=C[C@@H](CNCc2ccc(Cl)cc2)[C@H](C(C)C)C[C@H]1Cc1nnc(-c2cncn2C)o1 do in these assays?
12-LOX inh: 5%

How did COc1cccc(CN2CCCN(Cc3ccncc3)C(c3ccccc3)CC(=O)NCC2)c1 (stereo not given) do in these assays?
12-LOX inh: 56%

Results for Cc1cc(OCC(=O)Nc2ccc3oc(-c4ccncc4)nc3c2)ccc1Cl ?
gsp agonist: 3%; Mito fusion act: -5%; 12-LOX inh: -17%; FUS suppressor: inactive; gsp antagonist: 50µM*

How did O=C(O)c1ccccc1Nc1cccc(OCc2ccc3ccccc3n2)c1 do in these assays?
Mito fusion act: 15µM*!; 12-LOX inh: inconclusive; FUS suppressor: inactive; gsp antagonist: -27%

How did COc1ccc(-c2cc(C(=O)Nc3ccc(S(=O)(=O)Nc4ncccn4)cc3)c3ccccc3n2)cc1 do in these assays?
gsp agonist: 4%; Mito fusion act: 5%; 12-LOX inh: 0%; FUS suppressor: inactive; gsp antagonist: -20%

Results for O=S(=O)(Nc1ccc(C(O)(C(F)(F)F)C(F)(F)F)cc1)c1cccc2ccccc12 ?
12-LOX inh: 45µM*; FUS suppressor: inactive

How did CCOc1ccc(NC(=O)c2nn(CC)c(=O)c3ccccc23)cc1OCC do in these assays?
12-LOX inh: -29%

What do the screens show for `COc1cccc(OC)c1C(=O)Nc1ccc(-c2nc3ccccc3o2)cc1`?
12-LOX inh: 40µM*

What do the screens show for `COc1ccc2oc3c(ccc[n+]3C)c(=O)c2c1`?
12-LOX inh: 13µM*; FUS suppressor: inactive

Results for COc1cccc(NC(=O)Cn2c(C)cc(=O)n3nc(-c4cccs4)nc23)c1 ?
12-LOX inh: -5%

Results for Cc1ccc(S(=O)(=O)c2c(N)n(Cc3ccco3)c3nc4ccccc4nc23)cc1 ?
gsp agonist: 3%; Mito fusion act: 5%; 12-LOX inh: inconclusive; FUS suppressor: 22µM*; gsp antagonist: -3%

Results for O=C(CCc1ccccc1)NNC(=O)c1ccc(Cl)cc1 ?
gsp agonist: 4%[15.4 µM]; Mito fusion act: -1%; 12-LOX inh: 4%; FUS suppressor: inactive; gsp antagonist: 10%

What do the screens show for `CC1=C[C@@H](CNCc2ccccn2)[C@H](C(C)C)C[C@H]1Cc1nnc(-c2ccc(N(C)C)cc2)o1`?
12-LOX inh: 109%

What do the screens show for `Cc1cccc(NC(=O)CSc2nc3cc([N+](=O)[O-])ccc3o2)c1`?
12-LOX inh: 32µM*

Results for CCN1CC(CN(C)Cc2nnc(C)o2)Oc2ccccc21 (stereo not given) ?
12-LOX inh: -28%

Results for COc1ccc2cc(C(=O)C3CCCN(C(=O)CCc4ccccn4)C3)ccc2c1 (stereo not given) ?
gsp agonist: -12%[15.4 µM]; Mito fusion act: 2%; 12-LOX inh: -7%; FUS suppressor: inactive; gsp antagonist: 4.5µM*

What do the screens show for `CC(C1CC1)N(Cc1ccccc1)S(=O)(=O)c1ccc(F)cc1F` (stereo not given)?
12-LOX inh: 11%

How did COc1ccc(C2C(C(=O)c3ccco3)=C(O)C(=O)N2Cc2cccnc2)cc1OC (stereo not given) do in these assays?
gsp agonist: 6%; Mito fusion act: -4%; 12-LOX inh: inconclusive; FUS suppressor: inactive; gsp antagonist: 4%

What do the screens show for `CC1NC(=O)c2cccnc2-n2c1nc1ccccc1c2=O` (stereo not given)?
gsp agonist: inconclusive; 12-LOX inh: 0%; FUS suppressor: inactive

How did O=C(NCc1ccccc1OC(F)F)c1ccc(-n2cnnn2)cc1 do in these assays?
12-LOX inh: 15%

How did CCN1CCN(C(CC(C)C)c2nnnn2CS(=O)(=O)c2ccc(C)cc2)CC1 (stereo not given) do in these assays?
gsp agonist: 5%[15.4 µM]; Mito fusion act: -20%; 12-LOX inh: 7.1µM*; FUS suppressor: inactive; gsp antagonist: 12%

What do the screens show for `Oc1cc2ccccc2cc1-c1n[nH]c(=S)o1`?
gsp agonist: 12%; Mito fusion act: -2%; 12-LOX inh: 14%; FUS suppressor: inactive; gsp antagonist: 28µM*

Results for Cc1nn(Cc2ccccc2)c(C)c1CNS(=O)(=O)c1ccccc1 ?
12-LOX inh: 10%

What do the screens show for `c1ccc(OCCn2c(-c3ccco3)nc3ccccc32)cc1`?
gsp agonist: 3%; Mito fusion act: -6%; 12-LOX inh: inconclusive; FUS suppressor: inactive; gsp antagonist: -18%

How did CCc1ccc(CNC(=O)CCCn2c(=O)c3cccn3c3cccnc32)cc1 do in these assays?
gsp agonist: 1%; Mito fusion act: 11µM*; 12-LOX inh: -1%; FUS suppressor: inactive; gsp antagonist: 15%

What do the screens show for `COc1cccc(NC(=O)CSc2nnc(COc3ccc4c(c3)CCCC4)o2)c1`?
gsp agonist: -33%; Mito fusion act: -1%; 12-LOX inh: 14µM*; FUS suppressor: inactive; gsp antagonist: 2%

How did CCOc1cc(CNc2ccc3c(c2)CCC3)ccc1O do in these assays?
gsp agonist: 0%; Mito fusion act: -2%; 12-LOX inh: -17%; FUS suppressor: inactive; gsp antagonist: -33%

Assay outcomes (PubChem)
